The campaign covered roughly 5,500 compounds. About 2,000 (36%) were called active. Roughly 18% stayed inconclusive and do not appear here. Rule as the data show it: active = normalized growth mostly below about 0.91 (no sharp cut-off); inconclusive = no clear call, values can overlap the other calls; inactive = mostly above about 0.92. This is one part of the list.
Experiment: chemical genetic growth profiling, strain panel (AID 1159580);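 also: tested at 20 µM; growth read once vehicle control cultures reached saturation at 30 °C; 1 = growth at the plate median or of vehicle wells; lower values mean less growth of the strain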
Details: growth OD

Measured: normalized growth

CCOc1ccc(NC(C)=O)cc1
inactive: S. cerevisiae deletion strains, locus YJR075W, strain HOC1, active compounds read low 1.02 | S. cerevisiae deletion strains, locus YKL009W, strain mrt4, active compounds read low 0.978 | S. cerevisiae deletion strains, locus YKL068W, active compounds read low 0.976 | S. cerevisiae deletion strains, locus YKL085W, strain MDH1 (second series), active compounds read low 0.985 | S. cerevisiae deletion strains, locus YKL085W, strain MDH1, active compounds read low 0.985 | S. cerevisiae deletion strains, locus YKL160W, strain elf1, active compounds read low 1.02 | S. cerevisiae deletion strains, locus YKL190W, strain CNB1, active compounds read low 0.994 | S. cerevisiae deletion strains, locus YKR001C, strain vps1, active compounds read low 0.98 | S. cerevisiae deletion strains, locus YKR026C, strain gcn3, active compounds read low 1.01 | S. cerevisiae deletion strains, locus YKR091W, strain srl3, active compounds read low 1.01 | S. cerevisiae deletion strains, locus YLL001W, strain dnm1, active compounds read low 1.01 | S. cerevisiae deletion strains, locus YLL026W, active compounds read low 1.01 | S. cerevisiae deletion strains, locus YLL041C, strain sdh2, active compounds read low 1.02 | S. cerevisiae deletion strains, locus YLR027C, strain aat2, active compounds read low 1.01 | S. cerevisiae deletion strains, locus YLR039C, strain RIC1, active compounds read low 1.01 | S. cerevisiae deletion strains, locus YLR058C, strain SHM2, active compounds read low 0.994 | S. cerevisiae deletion strains, locus YLR102C, strain apc9, active compounds read low 0.976 | S. cerevisiae deletion strains, locus YLR113W, strain HOG1, active compounds read low 0.997 | S. cerevisiae deletion strains, locus YLR221C, strain rsa3, active compounds read low 0.999 | S. cerevisiae deletion strains, locus YLR258W, strain gsy2, active compounds read low 1.02 | S. cerevisiae deletion strains, locus YLR262C, strain YPT6 (second series), active compounds read low 1.03 | S. cerevisiae deletion strains, locus YLR262C, strain YPT6, active compounds read low 0.999 | S. cerevisiae deletion strains, locus YLR268W, strain sec22, active compounds read low 1.01 | S. cerevisiae deletion strains, locus YLR320W, strain mms22, active compounds read low 1 | S. cerevisiae deletion strains, locus YLR330W, strain CHS5, active compounds read low 0.993 | S. cerevisiae deletion strains, locus YLR342W, strain FKS1 (second series), active compounds read low 0.957 | S. cerevisiae deletion strains, locus YLR342W, strain FKS1, active compounds read low 1.03 | S. cerevisiae deletion strains, locus YLR357W, strain rsc2, active compounds read low 1.01 | S. cerevisiae deletion strains, locus YLR370C, strain arc18, active compounds read low 1.01 | S. cerevisiae deletion strains, locus YLR371W, strain rom2, active compounds read low 0.962 | S. cerevisiae deletion strains, locus YLR384C, strain iki3, active compounds read low 1.02 | S. cerevisiae deletion strains, locus YLR418C, strain cdc73, active compounds read low 1 | S. cerevisiae deletion strains, locus YML016C, strain PPZ1, active compounds read low 0.996 | S. cerevisiae deletion strains, locus YML032C, strain rad52, active compounds read low 0.994 | S. cerevisiae deletion strains, locus YML120C, strain ndi1, active compounds read low 1.02 | S. cerevisiae deletion strains, locus YML124C, strain tub3, active compounds read low 0.99 | S. cerevisiae deletion strains, locus YMR058W, strain fet3, active compounds read low 1.01 | S. cerevisiae deletion strains, locus YMR078C, strain ctf18, active compounds read low 0.991 | S. cerevisiae deletion strains, locus YMR125W, strain sto1, active compounds read low 1.02 | S. cerevisiae deletion strains, locus YMR129W, active compounds read low 1.01 | S. cerevisiae deletion strains, locus YMR205C, strain PFK2, active compounds read low 1.03 | S. cerevisiae deletion strains, locus YMR223W, strain ubp8, active compounds read low 0.988 | S. cerevisiae deletion strains, locus YMR231W, strain pep5, active compounds read low 1.01 | S. cerevisiae deletion strains, locus YMR263W, strain SAP30, active compounds read low 1.01 | S. cerevisiae deletion strains, locus YMR307W, strain GAS1, active compounds read low 0.978 | S. cerevisiae deletion strains, locus YNL067W, strain RPL9B, active compounds read low 1.03 | S. cerevisiae deletion strains, locus YNL071W, strain lat1, active compounds read low 1.01 | S. cerevisiae deletion strains, locus YNL128W, strain TEP1, active compounds read low 1.02 | S. cerevisiae deletion strains, locus YNL153C, strain GIM3, active compounds read low 1.01 | S. cerevisiae deletion strains, locus YNL183C, strain NPR1, active compounds read low 0.995 | S. cerevisiae deletion strains, locus YNL209W, strain ssb2, active compounds read low 1.02 | S. cerevisiae deletion strains, locus YNL233W, strain BNI4, active compounds read low 1.01 | S. cerevisiae deletion strains, locus YNL248C, strain rpa49, active compounds read low 1.02 | S. cerevisiae deletion strains, locus YNL250W, strain rad50, active compounds read low 0.991 | S. cerevisiae deletion strains, locus YNL271C, strain bni1, active compounds read low 0.972 | S. cerevisiae deletion strains, locus YNL298W, strain CLA4, active compounds read low 0.989 | S. cerevisiae deletion strains, locus YNL307C, strain MCK1, active compounds read low 0.991 | S. cerevisiae deletion strains, locus YNL322C, strain KRE1 (second series), active compounds read low 1.01 | S. cerevisiae deletion strains, locus YNL322C, strain KRE1, active compounds read low 1 | S. cerevisiae deletion strains, locus YNR049C, strain mso1, active compounds read low 1.02 | S. cerevisiae deletion strains, locus YNR052C, strain pop2, active compounds read low 0.987 | S. cerevisiae deletion strains, locus YOL006C, strain TOP1, active compounds read low 1.15 | S. cerevisiae deletion strains, locus YOL012C, strain htz1 1.55 | S. cerevisiae deletion strains, locus YOL147C, strain pex11, active compounds read low 0.993 | S. cerevisiae deletion strains, locus YOR001W, strain rrp6, active compounds read low 1.02 | S. cerevisiae deletion strains, locus YOR061W, strain CKA2, active compounds read low 0.996 | S. cerevisiae deletion strains, locus YOR069W, strain VPS5, active compounds read low 1.07 | S. cerevisiae deletion strains, locus YOR070C, strain gyp1, active compounds read low 1.02 | S. cerevisiae deletion strains, locus YOR080W, strain dia2, active compounds read low 1.02 | S. cerevisiae deletion strains, locus YOR083W, strain WHI5, active compounds read low 1.02 | S. cerevisiae deletion strains, locus YOR106W, strain vam3, active compounds read low 1.01 | S. cerevisiae deletion strains, locus YOR136W, strain idh2, active compounds read low 0.996 | S. cerevisiae deletion strains, locus YOR144C, strain elg1, active compounds read low 0.997 | S. cerevisiae deletion strains, locus YOR184W, strain ser1, active compounds read low 0.973 | S. cerevisiae deletion strains, locus YOR231W, strain MKK1, active compounds read low 0.978 | S. cerevisiae deletion strains, locus YOR265W, strain rbl2, active compounds read low 1.01 | S. cerevisiae deletion strains, locus YOR270C, strain vph1, active compounds read low 1.02 | S. cerevisiae deletion strains, locus YOR290C, strain snf2, active compounds read low 1.01 | S. cerevisiae deletion strains, locus YOR316C, strain cot1, active compounds read low 0.983 | S. cerevisiae deletion strains, locus YPL051W, strain arl3, active compounds read low 1 | S. cerevisiae deletion strains, locus YPL055C, strain LGE1, active compounds read low 1.05 | S. cerevisiae deletion strains, locus YPL078C, strain atp4, active compounds read low 1.01 | S. cerevisiae deletion strains, locus YPL106C, strain sse1, active compounds read low 1.02 | S. cerevisiae deletion strains, locus YPL240C, strain hsp82, active compounds read low 1.02 | S. cerevisiae deletion strains, locus YPL241C, strain CIN2, active compounds read low 1.04 | S. cerevisiae deletion strains, locus YPL256C, strain CLN2, active compounds read low 1.01 | S. cerevisiae deletion strains, locus YPR119W, strain clb2, active compounds read low 0.989 | S. cerevisiae deletion strains, locus YPR141C, strain kar3, active compounds read low 0.993 | S. cerevisiae deletion strains, locus YPR163C, strain tif3, active compounds read low 0.995 | S. cerevisiae deletion strains, locus YPR167C, strain met16, active compounds read low 0.978 | S. cerevisiae deletion strains, strain wtn01, active compounds read low 0.989 | S. cerevisiae strains, strain wild type, active compounds read low 0.992

From PubChem BioAssay AID1159580 (chemical genetic matrix, 2015)
